Measurements from article PMC9911399, “Two distinct binding modes provide the RNA-binding protein RbFox with extraordinary sequence specificity”.
Substitutions are numbered along the chain they refer to; changes in the protein carry UniProt numbers. Whole data set: some 16,000 sequences, median “ka relative to ugcaugu” near 0.0091, cut for the highest 2% near 0.032. The full list was thinned out, with the highest values kept by preference.

B1: UUUCUUU (DNA:RNA)
RNA: GGGAGACCGGAAUUCAGAUUGUCCUUUCUUUUUAAAUCCCGUCGUAGCCACCA
DNA 1: CAATCTGAATTCCGGTCTCCC
DNA 2: TGGTGGCTACGACGGGATT
B2: UUGUCUG (DNA:RNA)
RNA: B1 RNA with U27G, C28U, U29C, U31G
DNA 1: CAATCTGAATTCCGGTCTCCC
DNA 2: TGGTGGCTACGACGGGATT
B3: GACUUAC (DNA:RNA)
RNA: B1 RNA with U25G, U26A, U27C, C28U, U30A, U31C
DNA 1: CAATCTGAATTCCGGTCTCCC
DNA 2: TGGTGGCTACGACGGGATT
B4: AGCGCCC (DNA:RNA)
RNA: GGGAGACCGGAAUUCAGAUUGUCCAGCGCCCUUAAAUCCCGUCGUAGCCACCA
DNA 1: CAATCTGAATTCCGGTCTCCC
DNA 2: TGGTGGCTACGACGGGATT
B5: GAUUAAA (DNA:RNA)
RNA: B1 RNA with U25G, U26A, C28U, U29A, U30A, U31A
DNA 1: CAATCTGAATTCCGGTCTCCC
DNA 2: TGGTGGCTACGACGGGATT
B6: CAAACAU (DNA:RNA)
RNA: B4 RNA with A25C, G26A, C27A, G28A, C30A, C31U
DNA 1: CAATCTGAATTCCGGTCTCCC
DNA 2: TGGTGGCTACGACGGGATT
B7: UAGGGUA (DNA:RNA)
RNA: B1 RNA with U26A, U27G, C28G, U29G, U31A
DNA 1: CAATCTGAATTCCGGTCTCCC
DNA 2: TGGTGGCTACGACGGGATT
B8: CGGCUCA (DNA:RNA)
RNA: B4 RNA with A25C, C27G, G28C, C29U, C31A
DNA 1: CAATCTGAATTCCGGTCTCCC
DNA 2: TGGTGGCTACGACGGGATT
B9: AUGGGUC (DNA:RNA)
RNA: B4 RNA with G26U, C27G, C29G, C30U
DNA 1: CAATCTGAATTCCGGTCTCCC
DNA 2: TGGTGGCTACGACGGGATT
B10: ACGAACG (DNA:RNA)
RNA: B4 RNA with G26C, C27G, G28A, C29A, C31G
DNA 1: CAATCTGAATTCCGGTCTCCC
DNA 2: TGGTGGCTACGACGGGATT
B11: GAGUUAU (DNA:RNA)
RNA: B1 RNA with U25G, U26A, U27G, C28U, U30A
DNA 1: CAATCTGAATTCCGGTCTCCC
DNA 2: TGGTGGCTACGACGGGATT
B12: UGCUUGA (DNA:RNA)
RNA: B4 RNA with A25U, G28U, C29U, C30G, C31A
DNA 1: CAATCTGAATTCCGGTCTCCC
DNA 2: TGGTGGCTACGACGGGATT
B13: CUAGUUG (DNA:RNA)
RNA: B1 RNA with U25C, U27A, C28G, U31G
DNA 1: CAATCTGAATTCCGGTCTCCC
DNA 2: TGGTGGCTACGACGGGATT
B14: UUGCUGC (DNA:RNA)
RNA: B1 RNA with U27G, U30G, U31C
DNA 1: CAATCTGAATTCCGGTCTCCC
DNA 2: TGGTGGCTACGACGGGATT
B15: UGCUUAA (DNA:RNA)
RNA: B4 RNA with A25U, G28U, C29U, C30A, C31A
DNA 1: CAATCTGAATTCCGGTCTCCC
DNA 2: TGGTGGCTACGACGGGATT
B16: UGCUAGU (DNA:RNA)
RNA: B4 RNA with A25U, G28U, C29A, C30G, C31U
DNA 1: CAATCTGAATTCCGGTCTCCC
DNA 2: TGGTGGCTACGACGGGATT
B17: UGAUUGC (DNA:RNA)
RNA: B4 RNA with A25U, C27A, G28U, C29U, C30G
DNA 1: CAATCTGAATTCCGGTCTCCC
DNA 2: TGGTGGCTACGACGGGATT
B18: UUGAUGC (DNA:RNA)
RNA: B1 RNA with U27G, C28A, U30G, U31C
DNA 1: CAATCTGAATTCCGGTCTCCC
DNA 2: TGGTGGCTACGACGGGATT
B19: UGCUUGC (DNA:RNA)
RNA: B4 RNA with A25U, G28U, C29U, C30G
DNA 1: CAATCTGAATTCCGGTCTCCC
DNA 2: TGGTGGCTACGACGGGATT
B20: CUGCUAG (DNA:RNA)
RNA: B1 RNA with U25C, U27G, U30A, U31G
DNA 1: CAATCTGAATTCCGGTCTCCC
DNA 2: TGGTGGCTACGACGGGATT

biological target: T1, RBFOX1 RRM (Homo sapiens, UniProt Q9NWB1 109-208); experiment: EMSA; HiTS-Eq, 1 nM pool, 10 min; buffer printed only for the single-RNA assays: 10 mM Tris pH 7.5, 150 mM NaCl, 3.4 mM EDTA, 0.001% NP-40, 30 C; settings: tags: His6 N-terminal (pET28a); label: 5' 32P
T1 sequence: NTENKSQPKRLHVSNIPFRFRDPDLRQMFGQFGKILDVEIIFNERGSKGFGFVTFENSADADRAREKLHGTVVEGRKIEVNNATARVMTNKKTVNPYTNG
In short: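 Purified wild-type or mutant RbFox RRM at increasing concentrations was equilibrated with 1 nM of 5′-radiolabelled RNA carrying 7 randomized nucleotides for 10 min in 50 µL. Unbound RNA was separated by 8% native PAGE and sequenced. Relative association constants came from read-count changes of each RNA species compared with the control reaction, normalised to the cognate motif.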

Binder | binding signal
B1 | 0.0113 KA relative to UGCAUGU
B2 | 0.0312 KA relative to UGCAUGU
B3 | 0.00749 KA relative to UGCAUGU
B4 | 0.00884 KA relative to UGCAUGU
B5 | 0.00427 KA relative to UGCAUGU
B6 | 0.000358 KA relative to UGCAUGU
B7 | 0.0162 KA relative to UGCAUGU
B8 | 0.00697 KA relative to UGCAUGU
B9 | 0.0197 KA relative to UGCAUGU
B10 | 0.0126 KA relative to UGCAUGU
B11 | 0.00747 KA relative to UGCAUGU
B12 | 0.0378 KA relative to UGCAUGU
B13 | 0.0137 KA relative to UGCAUGU
B14 | 0.0167 KA relative to UGCAUGU
B15 | 0.0138 KA relative to UGCAUGU
B16 | 0.0309 KA relative to UGCAUGU
B17 | 0.0265 KA relative to UGCAUGU
B18 | 0.0187 KA relative to UGCAUGU
B19 | 0.088 KA relative to UGCAUGU
B20 | 0.0317 KA relative to UGCAUGU
